# Results from PubChem BioAssay (NCATS).
# Several values for one entry are separate records, joined by “and”; a condition that tells them apart may be missing. Identical values can stand only once. Results filed as inconclusive are left out. A number with no mark means an inactive call. Activity calls are given as the source filed them. Calls come from the whole dose curve; as a rule, active = well fitted inhibition curve with a large enough effect; inconclusive = small, poorly fitted or top-dose-only effect; inactive = flat fitted curve, though single readings scatter.
# Tests used:
# [1] = test system: CRL-7250; test: Cytotoxic Profiling of Annotated Libraries Using Quantitative High-Throughput Screening (AID 1296008); conditions: Five cell lines viability, CellTiter-Glo ATP luminescence, 48-72 h; max response: active compounds read low
# Summary of the method: (§1)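 Cytotoxicity was measured as CellTiter-Glo ATP luminescence, read after 10 min at room temperature. Compound treatment of the cells lasted 48 or 72 hr at 37 degrees Celsius in a qHTS format.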
# [2] = test system: HEK293; test: as above; conditions: Five cell lines viability, CellTiter-Glo ATP luminescence, 48-72 h; max response: active compounds read low
# Summary of the method: as §1
# [3] = test system: HaCat; test: as above; conditions: Five cell lines viability, CellTiter-Glo ATP luminescence, 48-72 h; max response: active compounds read low
# Summary of the method: as §1
# [4] = test system: KB-3-1; test: as above; conditions: Five cell lines viability, CellTiter-Glo ATP luminescence, 48-72 h; max response: active compounds read low
# Summary of the method: as §1
# [5] = test system: NIH3T3; test: as above; conditions: Five cell lines viability, CellTiter-Glo ATP luminescence, 48-72 h; max response: active compounds read low
# Summary of the method: as §1
# [6] = test system: MCC-13; test: qHTS assay to identify novel small-molecules to repurpose for Merkel cell carcinoma treatment (AID 1296009); conditions: MCC and control cell lines, CellTiter-Glo viability, 72 h; series mostly up to 46 µM
# Summary of the method: (§2)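 72 hr, 37 degree celsius; NPC 8-pt / MIPE 11-pt dose response; compound pinned in DMSO; CellTiter-Glo, 10 min RT, luminescence; normalized to no-cell and DMSO controls.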
# [7] = test system: MCC-26; test: as above; conditions: MCC and control cell lines, CellTiter-Glo viability, 72 h; series mostly up to 46 µM
# Summary of the method: as §2
# [8] = test system: HACAT; test: as above; conditions: MCC and control cell lines, CellTiter-Glo viability, 72 h; at 44.8 µM (top of the series) unless noted
# Summary of the method: as §2
# % is set by controls: 0 for no effect and ±100 for the full control effect; potency is the fitted concentration of half-maximal effect.
# Note: nearly all actives have a fitted effect of over 60% in size.
smiles,measurement,setting,value
OC[C@H]1O[C@@H](O[C@H]2[C@@H](O)[C@@](O)(CO)O[C@@H]2CO)[C@H](O)[C@@H](O)[C@@H]1O,max response,[1],-0.0942%
same,max response,[2],-3.28%
same,max response,[3],1.22%
same,max response,[4],-0.101%
same,max response,[5],2.52%
same,Potency,[6],inactive
same,Potency,[7],inactive
CNC(=O)[C@H](CC1=CN=C2C=CCC=C12)NC(=O)[C@@H](CC(=O)NO)CC(C)C,max response,[1],-4.69%
same,max response,[2],4.44%
same,max response,[3],-12.2%
same,max response,[4],8.99%
same,max response,[5],-0.494%
same,Potency,[6],inactive
same,Potency,[7],inactive
CC(C)=CCCC(C)=CCCC(C)=CCCC(C)=CCCC(C)=CCCC(C)=CCCC(C)=CCCC(C)=CCCC(C)=CCO,max response,[1],0.939%
same,max response,[2],-3.76%
same,max response,[3],1.51%
same,max response,[4],4.17%
same,max response,[5],-3.52%
same,Potency,[6],inactive
same,Potency,[7],inactive
COc1cc(F)c(C(C)C)cc1-c1ccc(C(F)(F)F)cc1CN1C(=O)O[C@H](c2cc(C(F)(F)F)cc(C(F)(F)F)c2)[C@@H]1C,outcome,[1],inactive
same,max response,[2],0.948%
same,max response,[3],0.17%
same,max response,[4],-11.6%
same,max response,[5],0.998%
same,Potency,[6],inactive
same,Potency,[7],inactive
CCCCCOC(=O)Nc1nc(=O)n([C@@H]2O[C@H](C)[C@@H](O)C2O)cc1F (some centres not stated),max response,[1],0.279%
same,max response,[2],-5.3%
same,max response,[3],-7.75%
same,max response,[4],-1.34%
same,max response,[5],2.26%
same,Potency,[6],inactive
same,Potency,[7],inactive
CC(C)[C@H](O)C(=O)N[C@@H](C)C(=O)N[C@@H]1C(=O)N(C)CCc2ccccc21,max response,[1],-12.5%
same,max response,[2],-11.6%
same,max response,[3],1.12%
same,max response,[4],-11.2%
same,max response,[5],-3.15%
same,Potency,[6],inactive
same,Potency,[7],inactive
CC[C@H](C=C[C@@H](C)[C@H]1CC[C@H]2[C@@H]3CC=C4C[C@@H](O)CC[C@]4(C)[C@@H]3CC[C@]12C)C(C)C,max response,[1],-16.3%
same,max response,[2],3.5%
same,max response,[3],-3.88%
same,max response,[4],2.61%
same,max response,[5],3.97%
same,Potency,[6],inactive
same,Potency,[7],inactive
CCOC(=O)N1c2ccc(C(F)(F)F)cc2[C@@H](N(Cc2cc(C(F)(F)F)cc(C(F)(F)F)c2)C(=O)OC)C[C@H]1CC,Potency,[1],14.8 µM (active)
same,max response,[2],-0.609%
same,max response,[3],3.49%
same,max response,[4],1.68%
same,outcome,[5],inactive
same,Potency,[6],inactive
same,Potency,[7],inactive
C[C@H]1COC2=C1C(=O)C(=O)c1c2ccc2c1CCCC2(C)C,max response,[1],-3.27%
same,max response,[2],-0.441%
same,max response,[3],3.37%
same,max response,[4],-1.52%
same,outcome,[5],inactive
same,Potency,[6],inactive
same,Potency,[7],inactive
Cc1c(C(=O)Nc2ccc(N3C[C@@H](C)O[C@@H](C)C3)nc2)cccc1-c1ccc(OC(F)(F)F)cc1,max response,[1],-6.66%
same,Potency,[2],5.26 µM (active)
same,Potency,[3],9.35 µM (active)
same,max response,[4],-8.91%
same,Potency,[5],20.9 µM (active)
same,Potency,[6],inactive
same,Potency,[7],inactive
CC(NCCc1ccc(O)cc1)C(O)c1ccc(O)cc1 (configuration not stated),max response,[1],-0.502%
same,max response,[2],3.14%
same,max response,[3],-0.381%
same,max response,[4],-1.97%
same,outcome,[5],inactive
same,Potency,[6],inactive
same,Potency,[7],inactive
CC(C)CN(C[C@@H](O)[C@H](Cc1ccccc1)NC(=O)O[C@H]1CO[C@H]2OCC[C@H]21)S(=O)(=O)c1ccc(N)cc1,max response,[1],-22%
same,max response,[2],-18.9%
same,max response,[3],-16.8%
same,outcome,[4],inactive
same,outcome,[5],inactive
same,Potency,[6],inactive
same,Potency,[7],inactive
OC1CCC(Nc2ncc3nc(Nc4c(F)cc(F)cc4F)n([C@@H]4CCOC4)c3n2)CC1 (some centres not stated),outcome,[1],inactive
same,max response,[2],-2.09%
same,max response,[3],-6.12%
same,max response,[4],8.34%
same,outcome,[5],inactive
same,Potency,[6],inactive
same,Potency,[7],inactive
NC[C@H]1O[C@H](O[C@@H]2[C@@H](O)[C@@H](O[C@H]3O[C@H](CO)[C@@H](O)[C@H](N)[C@@H]3O)[C@H](N)C[C@@H]2N)[C@H](O)[C@@H](O)[C@H]1O,max response,[1],-1.7%
same,max response,[2],-2.16%
same,max response,[3],-1.4%
same,max response,[4],4.43%
same,max response,[5],-1.04%
same,Potency,[6],inactive
same,Potency,[7],inactive
N#Cc1ccc(Oc2ccc3c(c2)COB3O)cc1,outcome,[1],inactive
same,max response,[2],-0.565%
same,max response,[3],-2.09% and 3.76%
same,max response,[4],-8.17% and -9.93%
same,max response,[5],-0.632% and -20.3%
same,Potency,[6],inactive
same,Potency,[7],inactive
CC(C)CN(C[C@H](O)[C@H](Cc1ccccc1)NC(=O)O[C@H]1CCOC1)S(=O)(=O)c1ccc(N)cc1,max response,[1],0.909%
same,max response,[2],-14.4%
same,max response,[3],-15.1%
same,outcome,[4],inactive
same,max response,[5],1.75%
same,Potency,[6],inactive
same,Potency,[7],inactive
CN1CCN2c3ncccc3Cc3ccccc3C2C1 (configuration not stated),max response,[1],-0.363%
same,max response,[2],-5%
same,max response,[3],-6.78%
same,max response,[4],-7.74% and 1.92%
same,outcome,[5],inactive
same,Potency,[6],inactive
same,Potency,[7],inactive
CCNC(=O)CCCC=CC[C@@H]1[C@H](C=CC(O)CCc2ccccc2)[C@@H](O)C[C@@H]1O (some centres not stated),max response,[1],-10.2%
same,max response,[2],-24.5%
same,max response,[3],4.63%
same,max response,[4],9.82%
same,max response,[5],-1.84%
same,Potency,[6],inactive
same,Potency,[7],inactive
COC(=O)[C@H](c1ccccc1Cl)N1CCc2sccc2C1,max response,[1],-2.92%
same,max response,[2],3.92%
same,max response,[3],-12%
same,outcome,[4],inactive
same,max response,[5],-0.568%
same,Potency,[6],inactive
same,Potency,[7],inactive
CCc1cccc(CC)c1NC(=O)N1Cc2[nH]nc(NC(=O)c3ccc(N4CCN(C)CC4)cc3)c2C1,Potency,[1],16.6 µM (active) and 10.3 µM (active)
same,Potency,[2],8.2 µM (active)
same,Potency,[3],26.4 µM (active) and 18.4 µM (active)
same,Potency,[4],7.43 µM (active) and 4.61 µM (active)
same,Potency,[5],13.2 µM (active)
same,Potency,[6],inactive
same,Potency,[7],20.9 µM (active)
Cc1cc(C(C)Nc2ccccc2)c2nc(N3CCOCC3)cc(=O)n2c1 (configuration not stated),max response,[1],-10.1%
same,max response,[2],-5.74% and -23.1%
same,max response,[3],-24%
same,outcome,[4],inactive
same,Potency,[5],4.61 µM (active)
same,Potency,[6],inactive
same,Potency,[7],inactive
CSc1cccc(Nc2ncc3cc(-c4c(Cl)cccc4Cl)c(=O)n(C)c3n2)c1,Potency,[1],0.235 µM (active)
same,Potency,[2],13.2 µM (active)
same,max response,[3],-17.3%
same,max response,[4],7.1%
same,Potency,[5],0.332 µM (active)
same,Potency,[6],inactive
CC1(COc2ccc3c(c2)ncn3-c2ccc3cccc(N4CCC(N)CC4)c3n2)COC1,Potency,[1],11.6 µM (active)
same,Potency,[2],7.43 µM (active) and 8.2 µM (active)
same,Potency,[3],20.6 µM (active)
same,Potency,[4],5.9 µM (active)
same,Potency,[5],2.96 µM (active)
same,Potency,[6],18.7 µM (active)
COc1cc(C=CC(=O)O)ccc1O,max response,[1],1.23%
same,max response,[2],-0.866%
same,max response,[3],-11.1%
same,max response,[4],4.21%
same,outcome,[5],inactive
same,Potency,[6],inactive
same,Potency,[7],inactive
CCCCOCCOc1nc(-c2ccc(C(=O)O)c(F)c2)sc1C,max response,[1],-34.6%
same,max response,[2],-11.4%
same,max response,[3],-22%
same,max response,[4],-5.21%
same,max response,[5],-20.6%
same,Potency,[6],inactive
same,Potency,[7],inactive
CCOc1ccccc1N=Nc1c(C)[nH]n(-c2nc(-c3ccccc3)cs2)c1=O,max response,[1],-16.1%
same,max response,[2],-20.4%
same,max response,[3],-4.82%
same,max response,[4],-0.405%
same,max response,[5],-3.32%
same,Potency,[6],inactive
same,Potency,[7],inactive
CC(=O)Nc1cccc(-n2c(=O)n(C3CC3)c(=O)c3c(Nc4ccc(I)cc4F)n(C)c(=O)c(C)c32)c1,Potency,[1],0.164 µM (active)
same,Potency,[2],11.8 µM (active)
same,Potency,[3],3.32 µM (active) and 5.17 µM (active)
same,max response,[4],-5.06% and 7.25%
same,Potency,[5],418 nM (active) and 259 nM (active)
same,Potency,[7],inactive
O=C(c1ccc(F)c(F)c1Nc1ccc(I)cc1F)N1CC(O)([C@H]2CCCCN2)C1,Potency,[1],2.96 µM (active)
same,Potency,[2],26.4 µM (active)
same,Potency,[3],7.43 µM (active)
same,Potency,[5],8.33 µM (active)
same,Potency,[7],inactive
C[C@H]1O[C@@H](n2cc(F)c(=O)[nH]c2=O)[C@H](O)[C@H]1O,max response,[1],-14.8%
same,Potency,[2],13.2 µM (active)
same,max response,[3],-27.2%
same,max response,[4],-15.3%
same,Potency,[6],inactive
same,Potency,[7],inactive
CN[C@@H](C)[C@H]1[C@H](O)C[C@@]2(C)[C@@H]3CC[C@H]4C(C)(C)[C@@H](NC)CC[C@@]45C[C@@]35CC[C@]12C,max response,[1],-4.48% and 3.02%
same,max response,[3],-3.67%
same,outcome,[3],inactive
same,max response,[4],4.02%
same,outcome,[4],inactive
same,outcome,[5],inactive
same,outcome,[8],inactive [at 9.27 µM]
same,Potency,[6],inactive
same,Potency,[7],inactive
COc1ccc(CCN(C)CCCOc2ccc(S(=O)(=O)c3[nH]c4ccccc4c3C(C)C)cc2)cc1OC,outcome,[1],inactive
same,max response,[2],-1.95%
same,max response,[3],-8.82%
same,max response,[4],5.18%
same,Potency,[6],inactive
same,Potency,[7],inactive
